Source: PubChem BioAssay AID717 (Columbia University Molecular Screening Center, 2007)
Screen size: about 91,000 compounds; about 40 (0.04%) were called active. Cut-off read from the data, not from the text of the source: active = activation above about 37%; inactive = the rest. These entries were drawn from the full list.

Target: Bifunctional epoxide hydrolase 2 (Homo sapiens) (UniProt P34913)
Test: sEH enzyme activity enhancers – biochemical, human sEH, primary screen (AID 717)
Settings: purified human sEH enzymatic activity, activator screen; at 2 µM; active compounds read high

Sequence of Bifunctional epoxide hydrolase 2 (Homo sapiens) (P34913 whole entry, looked up): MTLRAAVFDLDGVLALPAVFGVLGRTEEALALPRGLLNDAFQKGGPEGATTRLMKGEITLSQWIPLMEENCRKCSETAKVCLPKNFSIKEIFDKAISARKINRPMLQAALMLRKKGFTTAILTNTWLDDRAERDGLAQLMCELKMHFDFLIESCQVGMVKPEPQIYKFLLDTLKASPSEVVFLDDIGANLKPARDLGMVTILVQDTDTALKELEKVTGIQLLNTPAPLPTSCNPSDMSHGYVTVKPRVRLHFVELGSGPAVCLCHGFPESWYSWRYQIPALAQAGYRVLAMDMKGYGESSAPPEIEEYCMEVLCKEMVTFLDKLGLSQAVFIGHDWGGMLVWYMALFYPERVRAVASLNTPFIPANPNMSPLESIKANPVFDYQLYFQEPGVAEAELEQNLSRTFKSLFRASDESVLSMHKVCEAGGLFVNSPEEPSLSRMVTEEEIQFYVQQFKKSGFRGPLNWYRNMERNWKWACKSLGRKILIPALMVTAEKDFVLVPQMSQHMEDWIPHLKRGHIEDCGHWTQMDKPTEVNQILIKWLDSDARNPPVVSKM

activation, inactive:
Cc1nc(SCC(=O)N2CC(=O)Nc3ccccc32)c2c(C)c(C)sc2n1 -1.1%
COc1ccc(Cc2nnc(SCC(=O)c3cccc([N+](=O)[O-])c3)n2C)cc1 16.7%
O=C(Nc1ccc2c(c1)OCCO2)c1ccc(Cl)c(S(=O)(=O)N2CCCCC2)c1 -77.7%
CCCCNC(=O)C(=O)c1ccccc1NC(C)=O -0.9%
CC(C)(CCl)C(=O)Nc1ccc(Sc2ccc(F)cc2)cc1 -29.2%
O=C(CCNS(=O)(=O)c1ccccc1C(F)(F)F)NCc1ccc2c(c1)OCO2 3.4%
COCCCNCC(=O)Nc1sc(C)c(C)c1C(=O)OC -1%
Cc1ccc(CNC(=O)C2CC(c3ccccc3[N+](=O)[O-])=NO2)o1 (stereo not given) 1.1%
Cc1c(NC(=O)CCCOc2ccccc2)cccc1[N+](=O)[O-] -9.6%
CCC(C)n1c(-c2cc(OC)c(OC)c(OC)c2)nc2nc3ccccc3nc21 (stereo not given) 0.8%
COc1cc(C(=S)N2CCOCC2)cc(OC)c1OC(=O)c1cc([N+](=O)[O-])c(C)c([N+](=O)[O-])c1 -3.8%
COc1ccc(/C=C(/NC(=O)c2ccc(C)cc2)c2nc3ccccc3[nH]2)cc1OC 4.1%
O=C(O)c1ccccc1-c1ccccc1C(=O)Nc1cccc2ccccc12 6.9%
O=C(Nc1nnc(CCOCCOCCc2nnc(NC(=O)c3ccco3)s2)s1)c1ccco1 -12%
CCn1c(SCc2ccc(C)cc2)nnc1-c1nn(-c2ccccc2)ccc1=O 17.2%
CC(Oc1ccc(F)cc1F)C(=O)/C=C/N(C)C (stereo not given) 0.5%
CCOC(=O)C1=C(C)Nc2sc(C(=O)c3ccc(Br)cc3)c(N)c2C1c1ccc(C(=O)OC)cc1 (stereo not given) -3.6%
Cc1cc([N+](=O)[O-])c(NC2CCCCC2)c([N+](=O)[O-])c1 3.5%
O=C(NCCc1ccccn1)c1cc(C(=O)C2CCCCC2)c[nH]1 9.3%
CC(C)c1cc(C(N)=O)c(NC(=O)c2cccc(COc3ccc(Br)cc3)c2)s1 -3.7%
Cc1ccc(NC(=S)NC2CCCC2)cc1 -29.3%
COC(=O)c1ccccc1OCC(=O)N1CCN(c2ccc(Cl)cc2)CC1 -44.9%
C=CCNc1cnn(-c2ccc(C)cc2)c(=O)c1Cl 0.5%
CCc1cccc2c(C=C(C#N)C#N)cn(CC(=O)N3CCCCC3)c12 5%
COCCCn1c(SCc2cccc(OC)c2)nc2cc(OC)c(OC)cc2c1=N -5.2%
C=CCNC(=O)c1sc(SC)cc1-c1ccc(Cl)cc1 14.9%
O=C(O)/C=C/C(=O)Nc1ccc(F)cc1F 6.8%
C/C(=N\NS(=O)(=O)c1cccc([N+](=O)[O-])c1)c1cc2ccccc2o1 -6%
COc1cccc(/C=N/NC(=O)c2cccc([N+](=O)[O-])c2)c1OS(=O)(=O)c1ccc(C)cc1 -13.5%
CCC(=O)OCc1c(C(F)(F)F)nn(C)c1Oc1cccc(C(F)(F)F)c1 -5.9%
Cc1nn(CC(=O)Nc2nc3ccccc3s2)c(C)c1[N+](=O)[O-] 8%
O=C(Cn1cncn1)N/N=C/c1c2ccccc2cc2ccccc12 -1.1%
CONC(=O)c1cc(OCC(F)(F)F)ccc1OCC(F)(F)F -7.2%
CC(=O)NS(=O)(=O)c1ccc(NC(=O)/C=C/c2ccccc2Cl)cc1 -14.4%
Cc1ccc(N2CCN(/N=C/c3cccs3)CC2)cc1 1.6%
CC(C)(C)NC(=O)NC(=O)COC(=O)CCC1CCCCC1 -0.5%
Cc1cc2c(cc1C)N(C(=O)CN1C(=O)c3ccccc3C1=O)C(C)(C)c1ssc(=S)c1-2 18.1%
O=C(NCc1cccnc1)c1cccnc1Sc1ccc(Cl)cc1 17.3%
N/C(=N\OC(=O)CCc1ccccc1)c1ccc(Cl)cc1 10.5%
CC1CCN(C(NC(=O)c2ccco2)C(=O)c2ccccc2)CC1 (stereo not given) -0.4%
CCCCCCCCOC1OC(CO)C(O)C(O)C1NC(C)=O (stereo not given) -6.6%
O=C(CSc1ccccc1)Nc1ccc(NC(=O)c2ccco2)cc1 -17.6%
CC(=O)c1cnn(-c2cc(Oc3ccc(F)cc3)ncn2)c1C 7.1%
O=C(NCCCCCCCCCNC(=O)C(F)(F)F)C(F)(F)F -6.7%
O=C(Nc1ccn(Cc2ccccc2F)n1)c1ccc(COc2ccc(Cl)cc2Cl)o1 -1.7%
